Bioassay records deposited in PubChem BioAssay by National Center for Advancing Translational Sciences (NCATS).
Pf growth 96h = P. falciparum growth inhibition at 96 hours; P. falciparum luciferase reporter growth, 96 h; Potency, µM (top dose mostly 28.7 µM), inactives show top-dose activity change, negative = inhibition, hits mostly inhibitors; hit rate 6.9% among 320,000; AID 504834; further: potency means the concentration at half of the fitted maximal effect; on the % scale 0 is the no-effect control and ±100 the full control effect
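96 h incubation, 37 C, 5% CO2, of luciferase-reporter P. falciparum-infected RBCs (2% hematocrit, 0.05% parasitemia final) with test compounds; endpoint luminescence.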
NS1 inh = inhibitors of influenza NS1 protein function; Potency, µM (highest dose often 46.1 µM), inactives show at the top dose activity, positive = more growth; hit rate 0.4% among 270,000; calls by dose curve; further: potency means the concentration at half of the fitted maximal effect; actives are rising curves; nearly all actives have a fitted effect of over 50% in size
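S. cerevisiae expressing influenza A NS1, grown in glucose, washed, then diluted 1:100 into pH 6.0 -URA galactose medium with 23 nl compound. Growth recovery read as OD600; NS1-free strain serves as control.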
SARS PLpro yeast = blocks SARS-CoV papain-like protease in a yeast assay; Potency, µM (highest dose often 32.9 µM), for inactives: at the highest dose activity, positive = growth rescue, hits mostly activators; hit rate 0.19% among 330,000; S. cerevisiae expressing SARS-CoV PLpro, growth rescue; calls by dose curve; further: potency means the concentration at half of the fitted maximal effect; 0% is about no effect; nearly all actives have a fitted effect of over 55% in size
Pf growth 48h = inhibits P. falciparum growth in the first generation, 48 h. P. falciparum luciferase growth in erythrocytes, 48 h. Potency, µM (highest dose often 28.7 µM), without a hit: at the highest dose activity change, negative = inhibition, hits mostly inhibitors. hit rate 5.9% among 310,000. AID 504832; further: potency means the concentration at half of the fitted maximal effect; on the % scale 0 is the no-effect control and ±100 the full control effect
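Luciferase-expressing P. falciparum in infected erythrocytes (2% hematocrit, 0.1% parasitemia final) in RPMI 1640/0.5% Albumax were exposed to compound for 48 hours at 37 C, 5% CO2; growth read as luminescence.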
Cycloheximide cs = counter-screen for Shiga toxin inhibitors: cycloheximide protein synthesis inhibition; cell reporter, cycloheximide protein synthesis inhibition counterscreen; max response, %; AID 2314; hit rate 12% among 300,000; in the data active means max response mostly above about 13%, no sharp cut-off; inactive means mostly below about 14%; further: read at 38.3 µM for the half of the compounds with a filed dose; 0% is about no effect
Shiga toxin inh = blocks Shiga toxin action in Vero cells | Vero cells, Shiga toxin protein synthesis inhibition reporter | inhibition, % at 38.7 µM | hit rate 9.2% among 290,000; in the data active means inhibition mostly above about 28%, no sharp cut-off; inactive means mostly below about 43%; further: 0% is about no effect
* marks the source's active call; other numbers are inactive results; ? = inconclusive; nt = no result shown; [ ] = remark or other dose. Compounds with a hit are over-represented: about 21% of the library has one in this group of screens. Unless noted, the call rests on the fitted dose curve; in most records, active means well fitted inhibition curve with a large enough effect; inconclusive means small, poorly fitted or top-dose-only effect, or another doubt; inactive means no such curve, though single readings can be large or run the other way.

SMILES | Pf growth 96h | NS1 inh | SARS PLpro yeast | Pf growth 48h | Cycloheximide cs | Shiga toxin inh
N#C/C(=C/c1ccc(N2CCOCC2)o1)C(=O)Nc1ccccc1 | 14.3% | -6.7% | -0.8% | 11.1% | 35.8* | 75.7*
CC(=O)N1CCN(c2ccc(NC(=O)C(c3ccccc3)c3ccccc3)cc2)CC1 | -23.1% | 8.6% | -6.0% | ? | -2.7 | -2.6
Cc1c(C2Nc3ccccc3NC3=C2C(=O)CC(C)(C)C3)cnn1C (centres undefined) | 5.86µM* | -17.4% | -39.0% | ? | 8.4 | 11.8
Cc1ccc(N(C(=O)c2csnn2)C(C(=O)NC2CCCC2)c2ccccn2)c(C)c1 (centres undefined) | -8.3% | -8.8% | -14.5% | -2.9% | -0.5 | -11.3
COc1cccc(-c2csc3ncnc(Sc4nnnn4C)c23)c1 | nt | nt | -0.5% | nt | nt | nt
COc1c(S(=O)(=O)NCCCn2ccnc2)ccc(Cl)c1Cl | 4.7% | -6.5% | -1.3% | ? | -1.9 | -3.0
O=C(Cn1c(=O)oc2cc(S(=O)(=O)N3CCCCC3)ccc21)N1CCCCC1 | ? | 12.6% | 0.4% | -3.2% | -3.0 | -3.5
CCOC(=O)N1CCC(n2c(SCC(=O)N3CCC(C)CC3)nc3ccccc3c2=O)CC1 | 4.65µM* | -0.8% | 5.3% | 10.4µM* | -5.0 | -29.2
COc1cccc(CNC(=O)CCn2c(=O)c3cccn3c3cccnc32)c1 | 33.5% | ? | -0.7% | 10.0% | -2.3 | 14.4
NCOC(=O)Cc1ccc(Br)cc1 | nt | -5.6% | nt | nt | nt | nt
COc1ccc(NC(=O)NNC(=O)COc2ccc3cc(Br)ccc3c2)c(OC)c1 | -12.5% | 16.5% | 2.6% | -21.9% | 1.0 | -3.4
COc1ccc(N2CCN(CCCn3c(=S)[nH]c4ncccc4c3=O)CC2)cc1 | 13.1µM* | 13.1% | 13.5% | nt | -4.4 | -1.2
COc1cccc(C2CC(c3ccc(Br)cc3)=NN2C(=O)c2ccncc2)c1OC (centres undefined) | ? | nt | -2.2% | 11.7µM* | 5.1 | 41.5
Cn1c(=O)oc2cc(S(=O)(=O)CCC(=O)N3CCN(c4ccccc4)CC3)ccc21 | 9.28µM* | -1.4% | -1.3% | ? | 2.0 | 30.3
COc1cc(/C=N/n2c(C)n[nH]c2=S)ccc1OCc1ccc(F)cc1 | 93.5% | -26.7% | 8.0% | ? | 48.5* | 65.3*
CCc1cc(-c2n[nH]c(=S)n2C(C)c2ccccc2)cs1 (centres undefined) | 1.1%[5.75 µM] | 10.5% | 13.2% | 9.5% | 13.2 | 3.9
COc1cc2c(cc1NCc1ccccn1)oc1ccccc12 | nt | ? | -17.0% | 22.6% | 11.4 | 33.0*
CCc1noc(C)c1C(=O)N1CCN(c2cccc(C)c2C)CC1 | 4.4% | nt | 1.2% | ? | nt | nt
Cc1ccc(Nc2nc3ccccc3n3cnnc23)cc1Cl | ? | -6.7% | -3.6% | ? | 15.8 | 1.9
CC(=O)c1ccc(Nc2cc(C)nc3c(C)cc(C)cc23)cc1 | ? | nt | -1.1% | 11.7µM* | -9.5 | -40.2
CCN1C(=O)C(CC(=O)Nc2ccc(OC)cc2)N(CCc2ccc(OC)cc2)C1=S (centres undefined) | -43.6% | nt | -16.7% | ? | 8.1 | 3.7
COCC(C)n1c(SCC(=O)NC(=O)NC2CCCC2)nc2ccccc2c1=O (centres undefined) | ? | nt | -1.0% | 13.1µM* | nt | nt
COc1ccc(N(C)S(=O)(=O)c2c(C)[nH]c(=O)[nH]c2=O)c(OC)c1 | 6.57µM* | 0.2% | 5.7% | 0.0% | -1.5 | 32.0
COc1ccc(C(=O)NC2CCCc3ccccc32)cc1S(=O)(=O)N1CCOCC1 (centres undefined) | -29.8% | -6.8% | 0.2% | 0.0% | -2.1 | -6.3
CC(=O)NCCn1c(SCC(=O)NCCC2=CCCCC2)nc2ccccc2c1=O | 58.7% | -3.6% | -4.2% | -13.7% | 2.3 | -10.5
COc1cc(OC)cc(C(=O)NCCC(=O)NCCc2ccc(OC)c(OC)c2)c1 | ? | 5.3% | 3.9% | 31.5% | -2.5 | -15.3
CCOC(=O)CC(NC(=O)CCc1c(C)nc2ncnn2c1C)c1ccc(C)cc1 (centres undefined) | -19.3% | nt | 1.2% | 12.0% | -4.7 | -3.2
